Laboratory results published in PubChem BioAssay AID720509 (The Scripps Research Institute Molecular Screening Center, 2013).
The campaign covered roughly 370,000 compounds. About 760 (0.21%) were called active. For the sample, actives were picked, then their nearest neighbours and some compounds at random. Unmarked numbers belong to inactive results.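 Rule for the calls: active = inhibition above a per-campaign cutoff: mean of compounds within control limits plus 3 SD (cut at about 15% in these data); inactive = the rest.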

target: Fibrinogen beta chain (Homo sapiens) (UniProt P02675); assay: inhibitors of Tn6 peptide binding to fibrin DD(E), primary screen, biochemical, fluorescence polarization, human fibrin, Tn6 probe (AID 720509); settings: Fibrin DD(E) TRITC-Tn6 fluorescence polarization displacement; at 8.3 µM; stronger effect = higher value;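 note: 0% = median of all compound wells on the plate and 100% = blocking peptide control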
Sequence (P02675 whole entry, looked up): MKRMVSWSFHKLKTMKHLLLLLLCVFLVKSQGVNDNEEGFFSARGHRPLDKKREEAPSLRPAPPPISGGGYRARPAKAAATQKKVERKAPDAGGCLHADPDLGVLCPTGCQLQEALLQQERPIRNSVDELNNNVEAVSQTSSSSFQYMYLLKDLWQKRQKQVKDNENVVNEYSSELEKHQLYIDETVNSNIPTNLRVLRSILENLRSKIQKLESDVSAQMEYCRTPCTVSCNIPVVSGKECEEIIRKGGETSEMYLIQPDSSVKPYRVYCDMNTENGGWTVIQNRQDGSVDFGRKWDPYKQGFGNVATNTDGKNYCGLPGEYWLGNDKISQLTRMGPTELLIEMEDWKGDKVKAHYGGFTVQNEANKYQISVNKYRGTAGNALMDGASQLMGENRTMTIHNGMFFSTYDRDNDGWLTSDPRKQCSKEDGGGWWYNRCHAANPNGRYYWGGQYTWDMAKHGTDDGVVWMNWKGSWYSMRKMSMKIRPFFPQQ

Row | Compound | inhibition
1 | Cc1cc(-c2nnc(SCC(=O)Nc3ccc(S(N)(=O)=O)cc3)n2N)n[nH]1 | -3.55%
2 | COCCn1c(SCC(=O)Nc2ccc3c(c2)CCC3)nc2ccccc2c1=O | -3.38%
3 | COc1cc(C(=S)N2CCOCC2)cc(OC)c1OC(=O)c1cc([N+](=O)[O-])c(C)c([N+](=O)[O-])c1 | -2.56%
4 | Cc1cc(NS(=O)(=O)c2ccc(NC(=O)CSc3nnc(-c4ccc(C(C)(C)C)cc4)n3Cc3ccco3)cc2)nc(C)n1 | 6.53%
5 | COc1ccc([C@H]2OC(=O)C[C@H]2C(=O)N2CCN(c3ccccc3F)CC2)cc1OC | -0.84%
6 | Cc1sc2ncn(CC(=O)NCCCC(=O)N(C)Cc3ccccc3)c(=O)c2c1C | 6.86%
7 | COc1c(C)cc(C(O)c2ncc(-c3cccc(C(F)(F)F)c3)[nH]2)cc1C (centres undefined) | 8.36%
8 | COC(=O)[C@@H]1CCCN1C(=O)c1cc(COc2cccc3cccnc23)on1 | 7.18%
9 | CN(C)CCCn1c(N)c(C#N)c2nc(C#N)c(C#N)nc21 | 15.8% (active)
10 | CC(=O)c1ccc(OCCCC(=O)Nc2ccc(C)c(S(=O)(=O)N3CCOCC3)c2)cc1 | 6.11%
11 | CCOCCCNC(=O)c1c[nH]c2cc(C)ccc2c1=O | -0.35%
12 | CCCCNC(=O)c1ccccc1NC(=O)c1ccccc1N(C)S(C)(=O)=O | 2.47%
13 | COCCN(Cc1nc(-c2ccc(C(F)(F)F)cc2)no1)C(C)C | -5.72%
14 | Cc1c(C(=O)NCCCc2ccccc2)cccc1[N+](=O)[O-] | 7.53%
15 | COc1ccc(Cc2nc3ccc(C(=O)N4CCC(N(C)C)C4)cc3o2)cc1 (centres undefined) | 2.22%
16 | O=C(CCN1C(=O)[C@H]2CC=CC[C@H]2C1=O)NCc1nc(-c2ccccc2)no1 | 1.52%
17 | O=C(CSCc1ccc([N+](=O)[O-])cc1)NCCSCc1ccccc1 | 2.74%
18 | COc1ccc(CCNC(=O)C(=O)NCC2CCCN2S(=O)(=O)c2cccs2)cc1OC (centres undefined) | -8.21%
19 | NS(=O)(=O)c1ccc(CNC(=O)c2ccc(Cl)cc2[N+](=O)[O-])cc1 | 9.9%
20 | Cc1ccccc1N(C(=O)Cc1cccs1)C(C(=O)NC1CCCCC1)c1cn(C)nc1C (centres undefined) | -5.36%
21 | COC(=O)C1CN(Cc2cn(Cc3ccc(F)cc3)nn2)CCS(=O)(=O)N1Cc1ccc(Cl)cc1 (centres undefined) | 10.6%
22 | N#Cc1ccc(COC(=O)Cn2nnc(-c3ccccc3)n2)cc1 | 0.38%
23 | O=C(C(NS(=O)(=O)c1cccc2nsnc12)c1ccccc1)N1CCN(c2ccccc2)CC1 (centres undefined) | 8.08%

Row | Compound | inhibition
24 | C=CC(COCc1ccccc1)N(CC(=O)OC)S(=O)(=O)c1cc(Br)ccc1OC (centres undefined) | -3.84%
25 | O=C(NC1CCCCC1)c1ccc(CNc2c(N3CCOCC3)c(=O)c2=O)cc1 | -6.33%
26 | CC1(C)C(C=C(Cl)Cl)C1C(=O)NC(O)C(=O)c1ccccc1 (centres undefined) | 14.5%
27 | CC(=O)n1cc([C@@H]2C=C(C(=O)N3CCN(Cc4ccc5c(c4)OCO5)CC3)O[C@H](OCc3ccc(CO)cc3)C2)c2ccccc21 | 3.52%
28 | CC(C)c1cc(NCc2ccccn2)n2c(nc3ccccc32)c1C#N | 5.58%
29 | Cc1cc(=O)[nH]c(SCC(=O)Nc2ccc(F)cc2F)n1 | -5.08%
30 | COC(=O)c1cc(NC(=O)c2cc(C(C)(C)C)nn2Cc2cccc(C)c2)ccc1N1CCOCC1 | 4.88%
31 | CC(C)NC(=O)c1ccccc1S(=O)c1ccccc1C#N (centres undefined) | -6.4%
32 | COc1ccc(C(=O)OCc2cc(=O)n3ccsc3n2)cc1F | -0.34%
33 | Cc1ccc(C)c(C(C)NC(=O)C2CCCO2)c1 (centres undefined) | 0.84%
34 | Oc1c(Cl)cc(Cl)c(Cl)c1Cc1c(O)c(Cl)cc(Cl)c1Cl | -7.14%
35 | CC(C)CCNC(=O)CC1C(=O)N(Cc2ccccc2)C(C)c2nc3ccccc3n21 (centres undefined) | 5.33%
36 | CC(=O)OC(C)C[N+](C)(C)C (centres undefined) | 3.71%
37 | COc1cc(NC(=O)c2ccc(CNc3c(N4CCCC4)c(=O)c3=O)cc2)cc(OC)c1OC | 17.7% (active)
38 | O=C1CCc2cc(S(=O)(=O)N3CCC(C(=O)NCc4ccccc4Cl)CC3)ccc2N1 | -0.95%
39 | O=C(c1ccc2c(c1)N(Cc1ccc(F)cc1)C(=O)CS2)N1CCOCC1 | -0.8%
40 | Cc1ccc2c(c1)N(CC(=O)NCCCN1CCCCC1)C(=O)c1cccnc1O2 | -7.1%
41 | O=C(CN1C(=O)CSC1=O)N1CCCC(Nc2ccc(F)cc2)C1 (centres undefined) | -6.4%
42 | CC(C)Cc1ccc(S(=O)(=O)N2CCN(C(=O)c3ccco3)CC2)cc1 | 0.21%
43 | Cc1cc2ccccc2n1CCNC(=O)COc1ccc2ccccc2c1 | 52.5% (active)
44 | COc1ccc(S(=O)(=O)N(CCCN2CCCC2=O)Cc2cc3c(C)ccc(C)c3[nH]c2=O)cc1 | -7.91%
45 | COc1ccc(NC(=O)c2cc([N+](=O)[O-])ccc2NC(=O)CNC2CCCCC2C)c(OC)c1 (centres undefined) | -3.72%
46 | COc1ccccc1N(CCOc1ccccc1)S(=O)(=O)c1ccccc1 | 5.19%

Row | Compound | inhibition
47 | COc1ccc(-n2cnnc2SCC(=O)Nc2cccc(S(N)(=O)=O)c2)cc1 | 11.3%
48 | O=C(Nc1ccc(N2CCOCC2)cc1)c1cccc2c(-c3ccc(F)c(F)c3)coc12 | -1.54%
49 | COC(=O)C(=Nc1ccccc1)/C(C(=O)C(=O)N(C)c1ccccc1)=C(\O)c1ccc(Cl)cc1 | -4.47%
50 | CC1CN(S(=O)(=O)c2cccc(C(F)(F)F)c2)CN1C(=O)N1CCOCC1 (centres undefined) | -4.35%
51 | CCc1ccccc1NC(=S)Nc1cc(OC)c(NC(=O)C(C)C)cc1OC | 52.5% (active)
52 | Cc1nc2nc3c(cn2n1)C(=O)CC(c1ccccc1)C3 (centres undefined) | 4.63%
53 | CCN(CC)P(=O)(C(NC(=O)OC)C(F)(F)C(F)(F)C(F)(F)C(F)F)N(CC)CC (centres undefined) | 0.37%
54 | Nc1nc(SCC(=O)NNc2c(Cl)cc(Cl)cc2Cl)n[nH]1 | 8.94%
55 | S=c1[nH]cc(-c2ccc(Cl)cc2)n1-c1ccccc1 | 1.55%
56 | C=C1CCC(N(O)c2cc(C)on2)C(=C)CCC2C1CC2(C)C (centres undefined) | -5.24%
57 | N#CC1=C(N)Oc2c(sc3ccccc23)C1c1ccco1 (centres undefined) | 3.91%
58 | Cc1ccc(S(=O)(=O)NC2(C(F)(F)F)NC(=O)N(CCc3ccccc3)C2=O)cc1 (centres undefined) | 1.91%
59 | Cn1ccc(=Nc2ccc(NC(=O)c3ccc(N=c4ccn(C)c5ccc([N+](=O)[O-])cc45)cc3)cc2)cc1 | -6.27%
60 | O=C(Nc1ccc2cn[nH]c2c1)c1ccc(S(=O)(=O)N2CCOCC2)cc1 | 3.58%
61 | Cc1ccc(CNC(=O)COc2ccc3c(c2)CCC3)cc1 | -1.34%
62 | CC(=O)Nc1ccc(OCCC[n+]2cccc(C(=O)[O-])c2)cc1 | -1.3%
63 | CC(C)Oc1cc(F)ccc1-c1cc(C(=O)Nc2cccc(Cl)c2)[nH]n1 | -6.05%
64 | COc1ccc2c(c1)c1ncn(Cc3ccccn3)c(=O)c1n2C | -7.12%
65 | CCn1ccnc1CN(C)C(=O)c1ccc2nc(Cc3ccc(OC)cc3)oc2c1 | -4.19%
66 | Cc1ccc(NC(=O)Cn2sc3ccccc3c2=O)cc1 | 1.72%
67 | CCOCC(=O)NCc1ccc2c(c1)cc(C)n2C | 22.7% (active)
68 | CSc1ccccc1NC(=O)c1cnc2sc(C)cn2c1=O | 7.27%
69 | Cc1cc(NC(=O)CCC(=O)N(Cc2ccccc2)C(C(=O)NC2CCCC2)c2ccc(C)o2)no1 (centres undefined) | -2.98%

Row | Compound | inhibition
70 | Cc1ccc(S(=O)(=O)NCC(=O)NNC(=O)c2ccc(Br)cc2)cc1C | 0.07%
71 | CC(C)CN1CC(C)C(=O)N(c2ccccc2)C1=S (centres undefined) | 11.7%
72 | O=C(NCc1ccccc1)c1cccc(NC(=O)C2CCCCC2)c1 | 3.16%
73 | O=C(NC1CCc2ccccc21)C12CN(Cc3ccccc3)CC1C(c1cccc([N+](=O)[O-])c1)=NO2 (centres undefined) | 1.76%
74 | CN1CCN(C(=O)c2ccc(-c3cc4nc(NCc5cccnc5)n(C)c(=O)c4s3)cc2)CC1 | -11.9%
75 | O=C(CC(NC(=O)c1ccccc1)c1ccccc1)Nc1ccc(F)c(F)c1 (centres undefined) | 6.57%
76 | Cc1ccc(-c2nn(-c3ccccc3)cc2/C=C/C(=O)Nc2cccc(S(N)(=O)=O)c2)cc1 | 52% (active)
77 | CCCCNC(=O)Nc1c(C)cc(SC#N)cc1C | -1.9%
78 | Cc1cccc(N(C(=O)c2csnn2)C(C(=O)NCc2ccccc2)c2ccncc2)c1 (centres undefined) | 1%
79 | Cc1nn(C)cc1N1C(=O)c2cccc3c(N)ccc(c23)C1=O | 19.6% (active)
80 | COc1ccc(S(=O)(=O)NC2(C(F)(F)F)N=C3SCCN3C2=O)cc1 (centres undefined) | 3.58%
81 | OCCC1CN(Cc2ccc3nsnc3c2)CCN1C1CCCCC1 (centres undefined) | -12.1%
82 | CCOC(=O)C(C)Oc1cccc2c(=O)n(CC(=O)N3CCc4ccccc43)ccc12 (centres undefined) | -1.79%
83 | COc1ccc2c(c1)CC[C@@H]1[C@@H]2CC[C@]2(C)C(=O)CC[C@@H]12 | 5.66%
84 | COC(=O)[C@]12C[C@H](CC(=O)NCc3cccc(C(F)(F)F)c3)C(=O)N(Cc3ccc4c(c3)OCO4)C1=C[C@H](COCc1ccccc1)O[C@@H]2C | -3.35%
85 | COC(=O)c1cc(=O)n(-c2c(Cl)cc(C(F)(F)F)cc2Cl)[nH]1 | 0.92%
86 | O=C(c1ccc(F)cc1)c1cn(Cc2ccc(F)cc2)c2cc3c(cc2c1=O)OCCO3 | -1.55%
87 | O=[N+]([O-])c1ccccc1N/N=C1\CCc2ccccc21 | -1.87%
88 | COc1ccc(NC(=S)N2N=CCC2c2ccccc2)cc1 (centres undefined) | 4.08%
89 | COc1cc2c(cc1OC)C(C(=O)Nc1cc(C)c(OC)c(C)c1)CC(=O)N2 (centres undefined) | 10.8%
